# This excerpt belongs to a sample that is enriched for hits.
# Lassa entry inh – inhibitors of Lassa virus binding or cell entry; Lassa virus pseudotype entry inhibition, cell reporter; Potency, µM (top dose mostly 37.9 µM), for inactives: top-dose activity change, negative = inhibition, actives largely listed as inhibitors; 300,000 compounds, 1.2% hits; calls by dose curve; tested in HEK293 cells; further: potency means the concentration at half of the fitted maximal effect; on the % scale 0 is the no-effect control and ±100 the full control effect; nearly all actives have a fitted effect of over 50% in size
# Cycloheximide cs – counter-screen for Shiga toxin inhibitors: cycloheximide protein synthesis inhibition; cell reporter, cycloheximide protein synthesis inhibition counterscreen; max response, %; 300,000 compounds, 12% hits; AID 2314; in the data active means max response mostly above about 13%, no sharp cut-off; inactive means mostly below about 14%; further: read at 38.3 µM for the half of the compounds with a filed dose; 0% is about no effect
# Marburg entry inh – blocks Marburg virus binding to or entry into cells. Marburg virus pseudotyped entry inhibition, cell reporter. Potency, µM (highest dose often 37.8 µM), for the others: top-dose activity change, negative = inhibition, most hits filed as inhibitors. 300,000 compounds, 1.8% hits; calls by dose curve; tested in HEK293 cells; further: potency means the concentration at half of the fitted maximal effect; on the % scale 0 is the no-effect control and ±100 the full control effect
# AMA1 RON2 block – inhibitors of Plasmodium falciparum AMA1-RON2 interaction; AlphaScreen AMA1-biotinylated RON2 peptide binding; Potency, µM (titrated, usually from 58.2 µM), for inactives: at the top dose activity change, negative = inhibition, hits mostly inhibitors; 360,000 compounds, 0.2% hits; active means well fitted inhibition curve with a large enough effect; inconclusive means small, poorly fitted or top-dose-only effect; inactive means no such curve, though single readings can be large or run the other way;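 further: potency means the concentration at half of the fitted maximal effect; 0% = vehicle wells and -100% = peptide control; nearly all actives have a fitted effect of over 45% in size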
#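 AMA1 (3D7) with his tag at 25 nM final met compounds first, then biotinylated RON2 peptide at 25 nM; detection used donor plus acceptor beads, 10 µg/mL apiece, read by AlphaScreen after 30 min at room temperature.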
# Shiga inhibitor – Shiga toxin inhibition. Vero cells, Shiga toxin protein synthesis inhibition reporter. inhibition, % at 38.7 µM. 290,000 compounds, 9.2% hits; in the data active means inhibition mostly above about 28%, no sharp cut-off; inactive means mostly below about 43%; further: 0% is about no effect
# Numbers without * were called inactive; i = inactive; ? = inconclusive; . = no result given; + = active, no number; ! = a repeat was not active; [ ] = remark or other dose.
SMILES,Lassa entry inh,Cycloheximide cs,Marburg entry inh,AMA1 RON2 block,Shiga inhibitor
CCOC(=O)Nc1nnc(/C=C/c2ccc(OC)cc2)s1,1.3%,23.6*,3.1%,3.9%[2.32 µM],2.6
O=C(NCc1ccccc1)C(=O)Nc1ccc2nc3n(c(=O)c2c1)CCCCC3,16.9%[46.1 µM],.,?,.,.
O=C(Nc1ccc(F)cc1)c1cccc2ccccc12,.,24.2*,.,4.6%,15.4
CCOc1ccc(N/N=C(/C#N)C(N)=O)cc1,24.6%,30.6*,19.7%,-0.9%,45.9*
CCN(CC)c1ccc(NS(=O)(=O)c2cc3[nH]c(=O)c(=O)[nH]c3cc2C)c(C)c1,-1.3%[46.1 µM],.,.,.,.
CCc1ccc(OCC(=O)N/N=C\c2ccco2)c([N+](=O)[O-])c1,4.3%,16.4*,-4.8%,0.7%,+
Cc1ccccc1-c1nn(-c2ccc(F)cc2F)cc1CNCC(C)O (stereo not given),.,-3.4,.,-2.0%,-7.6
c1ccc(-c2cn3nc(-c4ccccc4)c(-c4ccccc4)nc3n2)cc1,0.9%,2.5,-2.3%,21.3%,25.6
Cc1cccc(-c2cnc(C(O)Cc3ccccc3)[nH]2)c1 (stereo not given),.,.,.,6.4%,.
Oc1ccc(-c2csc(Nc3ncccn3)n2)c(O)c1,-22.1%,59.5*,-25.8%[46.1 µM],78.6%,88.2*
O=C(CCc1ccccc1)Nc1cccnc1,.,13.4*,.,-6.9%,104.3*
COc1cc(-c2nnc3n2CCCCC3)cc(OC)c1OC,.,-5.5,.,-1.1%,-3.8
Brc1ccc(-c2ccccc2)cc1,.,.,.,11.4%,.
COc1cc(NC(=O)c2cc3sccc3n2C)cc(OC)c1,?,29.7*,?,-14.9%,80.6*
CC(=O)OCC(OC(C)=O)C(OC(C)=O)C(OC(C)=O)C(=O)Nc1cccc(C)c1 (stereo not given),-21.6%,-2.5,?,8.6%,-9.9
COc1ccc(NC(=O)c2cc(-c3ccccc3Cl)on2)cc1OC,4.7%[46.1 µM],0.5,-0.4%[46.1 µM],-11.0%,33.3
CC1=C(C(=O)Nc2ccccc2C)C(c2sccc2C)n2ncnc2N1 (stereo not given),-3.2%[46.1 µM],.,.,.,.
CCOC(=O)c1c(C)[nH]c(N=Nc2ccccc2Cl)c1C,.,65.1*,7.5%,-19.7%,97.0*
O=C(Cc1ccccc1[N+](=O)[O-])NCc1ccc(Cl)cc1Cl,?,43.9*,?,14.6%,87.5*
CC(C)n1nc(C(=O)Nc2cccc(S(=O)(=O)NCc3ccco3)c2)c2ccccc2c1=O,.,17.0*,.,5.2%,19.1
O=C(CSc1nnc(C2CC2)n1-c1ccccc1)NCCc1ccccc1,-11.8%,-1.6,?,40.9%,-11.1
CN(C)CCCN(C(=O)c1ccc2ccccc2c1)c1nc2cc3c(cc2s1)OCO3,7.7%[46.1 µM],-2.5,?,-13.2%,-17.4
Nc1ccc(Br)c2cccnc12,-0.9%,8.4,?,21.2%,12.6
COc1ccc(NC(=O)c2ccccc2C)cc1,?,33.5*,?,-5.9%,.
Cc1cc2c(cc1C)NC1=C(N2)OC(c2cccc(O)c2)C1=O (stereo not given),.,7.4*,.,6.3%,38.3
SMILES,Lassa entry inh,Cycloheximide cs,Marburg entry inh,AMA1 RON2 block,Shiga inhibitor
CN(CC(=O)NCC1CCCCC1)CC(=O)Nc1ccccc1Br,7.7%,.,-11.4%,0.5%,.
O=C(NCc1ccc(Cl)cc1)c1ccc(CSc2nc3ccncc3[nH]2)cc1,?,1.7,-16.5%[46.1 µM],8.4%,-3.8
COc1ccc(C(=O)n2c(N)nc3ccccc32)cc1OC,-1.5%,24.8*,-17.2%,129.3%,.
O=C(NCc1ccco1)c1cccc(NC(=O)c2ccco2)c1,?,-1.3,?,12.3%,22.8
C=CCNc1nc2cc(-c3cccc(Cl)c3)sc2c(=O)n1C,.,.,.,-0.2%,.
Cc1ccc(-c2nnc3sc(CCc4ccccc4)nn23)cc1,4.8%,18.7*,16.9%,47.5%,47.5*
Cc1cccc(-c2noc(CNS(=O)(=O)c3ccccc3)n2)c1,24.1%[46.1 µM],18.0*,-1.7%[46.1 µM],3.7%,9.8
Cc1ccc(CSc2ncnc3ccccc23)cc1,25.6%[46.1 µM],21.4*,15.0%[46.1 µM],30.2%,33.6
CCn1c(C)nc2cc(C(=O)N/N=C/c3ccc(OC)cc3)ccc21,-20.2%,21.7,?,-7.2%,3.2
CCOc1ccc(S(=O)(=O)Nc2cccc(-c3ccc(OCC)nn3)c2)cc1,-22.3%[46.1 µM],.,.,.,.

# Screening results deposited in PubChem BioAssay by National Center for Advancing Translational Sciences (NCATS).
